Molecules are shown by their SMILES. Entries with a potency or affinity are not part of this list. The source made the active and inactive calls. The rule behind the calls is not given here.

Chain of Kelch-like ECH-associated protein 1 (Homo sapiens) + Nuclear factor erythroid 2-related factor 2 (Homo sapiens) (Q14145 whole entry, looked up, the tested form may be a part): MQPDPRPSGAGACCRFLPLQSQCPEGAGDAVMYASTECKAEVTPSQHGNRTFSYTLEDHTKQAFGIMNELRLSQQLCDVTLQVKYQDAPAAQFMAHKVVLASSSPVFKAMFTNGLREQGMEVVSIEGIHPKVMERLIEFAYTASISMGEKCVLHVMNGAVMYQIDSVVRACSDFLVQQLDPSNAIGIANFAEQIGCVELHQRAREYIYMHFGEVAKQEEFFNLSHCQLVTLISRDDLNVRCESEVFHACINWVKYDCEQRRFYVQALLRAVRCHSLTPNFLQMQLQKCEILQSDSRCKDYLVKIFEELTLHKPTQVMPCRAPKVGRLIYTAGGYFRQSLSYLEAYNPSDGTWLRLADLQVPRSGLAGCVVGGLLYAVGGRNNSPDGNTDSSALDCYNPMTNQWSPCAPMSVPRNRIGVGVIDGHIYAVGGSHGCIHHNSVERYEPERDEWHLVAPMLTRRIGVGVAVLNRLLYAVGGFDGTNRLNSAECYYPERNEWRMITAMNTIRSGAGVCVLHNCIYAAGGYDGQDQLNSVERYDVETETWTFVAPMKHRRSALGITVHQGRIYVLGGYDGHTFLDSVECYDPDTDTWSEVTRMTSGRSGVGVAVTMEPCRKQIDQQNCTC
Chain of Kelch-like ECH-associated protein 1 (Homo sapiens) + Nuclear factor erythroid 2-related factor 2 (Homo sapiens) (Q16236 whole entry, looked up, the tested form may be a part): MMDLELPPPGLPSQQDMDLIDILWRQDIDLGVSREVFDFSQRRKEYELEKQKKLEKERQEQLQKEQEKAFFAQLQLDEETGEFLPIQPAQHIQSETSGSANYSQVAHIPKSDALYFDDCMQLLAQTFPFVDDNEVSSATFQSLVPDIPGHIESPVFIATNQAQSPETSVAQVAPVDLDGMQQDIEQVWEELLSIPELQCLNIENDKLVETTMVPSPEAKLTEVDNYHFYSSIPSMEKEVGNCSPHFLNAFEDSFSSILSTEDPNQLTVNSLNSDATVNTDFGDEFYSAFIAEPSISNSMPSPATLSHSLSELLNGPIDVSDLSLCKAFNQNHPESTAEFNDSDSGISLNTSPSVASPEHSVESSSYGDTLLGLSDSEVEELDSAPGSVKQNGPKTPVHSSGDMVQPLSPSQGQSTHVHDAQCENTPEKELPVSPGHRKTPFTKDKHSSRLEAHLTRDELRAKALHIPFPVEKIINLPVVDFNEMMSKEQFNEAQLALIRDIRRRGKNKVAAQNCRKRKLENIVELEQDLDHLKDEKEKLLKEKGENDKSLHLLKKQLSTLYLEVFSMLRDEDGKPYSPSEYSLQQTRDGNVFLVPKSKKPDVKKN

The assay concerns the target Kelch-like ECH-associated protein 1 (Homo sapiens) + Nuclear factor erythroid 2-related factor 2 (Homo sapiens) (UniProt Q14145+Q16236). Description: Keap1-Nrf2 protein-protein interaction inhibitors, dose response, biochemical, fluorescence polarization, cherry-picked samples (AID 588683).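 Note: Kelch domain of Keap1 binding a fluorescein-labelled 9mer Nrf2 peptide; more negative means stronger inhibition of peptide binding.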 The following applies: Keap1/Nrf2 peptide fluorescence polarization, plate reader; series mostly up to 26 µM. For orientation: Polarisation of emitted light reports the rotation of a fluorescent probe.
Turning to `CCN1/C(=C\c2ccc3ccccc3[n+]2CC)Sc2cc(C)ccc21`, the result was inactive.

Regarding `Fc1ccc(C2=CC(c3ccco3)n3ncnc3N2)cc1` (stereo not drawn), the outcome was inactive. Regarding `Cc1ccc(-c2nc3sc(C#N)c(N)n3c(=O)c2C#N)cc1`, the result was inactive. Regarding `Cc1cscc1NC(=O)/C=C/C(=O)O`, the result was inactive. For `CC1CCN(C(=O)Cn2cc(C(F)(F)F)ccc2=O)c2ccccc2S1` (stereo not drawn), the outcome was inactive. Take `CCOC(=O)c1c(=O)n(O)c2ccc(OC)cc2[n+]1[O-]`: the result was inactive.

With `CCCN(CCC)C(=O)C1c2ccccc2Oc2ccccc21`, the outcome was inactive. As to `CN(C)CCN(C)Cc1c2ccccc2c(CN(C)CCN(C)C)c2ccccc12`, the result was inactive. As to `CC(=O)C1C(c2ccc(F)cc2)c2c(noc2C)CC1(C)O` (stereo not drawn), the result was inactive.

Regarding `Cc1cnc(NC(=O)Cc2ccc(S(=O)(=O)N3CCOCC3)s2)s1`, the result was inactive. With `N=c1c(C(=O)NC2CCCC2)cc2c(=O)n3ccccc3nc2n1C1CCCCC1`, the outcome was inactive.

As for `CSc1nsc2nc(=O)c(/C=C3\C=Nc4ccccc43)c(N)n12`, the result was inactive. Turning to `CC(=O)c1ccc2c(c1)C1C=CCC1C(C(=O)O)N2` (stereo not drawn), the outcome was inactive. The value for `CNc1nnc(SCC(=O)c2cc(C)n(C3CC3)c2C)s1` was “inactive”. On to `Cc1ccc(C(=O)N/C(=C\c2ccc(-c3ccccc3[N+](=O)[O-])o2)C(=O)NCCCN(C)C)cc1`, for which the outcome was inactive. Turning to `CCCCC1OC2(C)OC(=N)C1(C#N)C(C#N)(C#N)C2c1ccccc1` (stereo not drawn), the result was inactive. `O=C(O)c1cc(N2N=C(C(F)(F)F)/C(=C/C=C/c3ccco3)C2=O)ccc1Cl`: the outcome was inactive. With `COc1ccc(NC(=S)N2CCN(Cc3ccc(C)cc3)CC2)cc1` the entry was “inactive”; with `Cc1nnc(NC(=O)c2ccc3c(c2)NC(=O)CS3)s1`, “inactive”. On to `CCOc1ccccc1C=C1SC(=S)NC1=O`, for which the result was inactive. For the compound `N#Cc1c(SCC(=O)Nc2nncs2)sc2c(O)cc(=O)[nH]c12`, the outcome was inactive. With `CCCCN1C(=O)/C(=C2/Sc3ccccc3N2C)S/C1=N\c1ncn[nH]1` the entry was “inactive”; with `Cc1nn(-c2ccccc2Cl)c(Cl)c1/C=N/Nc1nc2ccccc2s1`, “inactive”. Consider `CCC(CNc1cc(OC)cc2cccnc12)NC1CCCCC1` (stereo not drawn), for which the result was inactive.

In the case of `CCN1CC=C2C(C1)C(c1ccc(Cl)s1)C(C#N)=C(N)C2(C#N)C#N` (stereo not drawn), the outcome was inactive. The value for `C=CCOc1ccc(CNc2ccc(NC(=O)CC(C)C)cc2)cc1OC` was “inactive”.

As to `CC(C)(C)c1ccccc1NC(=O)NC1CCN(Cc2c(F)cccc2Cl)CC1`, the result was inactive. For the compound `Cc1[nH]nc2c1C(CC(C)C)C(C#N)=C(N)O2` (stereo not drawn), the result was inactive.

Regarding `O=c1[nH]c(-[n+]2ccccc2)c(/C=N/NC([S-])=Nc2ccccc2)s1`, the result was inactive. On to `CCOCCCn1c(=NC(=O)c2cccs2)c(C#N)cc2c(=O)n3ccccc3nc21`, for which the outcome was inactive. Turning to `O=C(COC(=O)/C=C/c1cccc(Cl)c1)NC1CC1`, the result was inactive. As for `CN(C)CCNC(=O)c1c(NC(=O)c2ccccc2)sc2c1CCCC2`, the result was inactive. Take `COc1ccc(/C=c2\s/c(=C(/C#N)C(=O)NCc3ccco3)n(-c3ccccc3)c2=O)cc1`: the result was inactive. Regarding `O=S(=O)(Nc1ncccn1)c1ccc(NC(=S)NCc2cccnc2)cc1`, the outcome was inactive. `Nc1nc(SCC(=O)Nc2cc(C(F)(F)F)ccc2N2CCOCC2)n[nH]1`: the outcome was inactive.

In the case of `O=C(Cc1ccc(S(=O)(=O)N2CCCC2)s1)Nc1nc2c(s1)CCCC2`, the result was inactive.

Consider `S=C1SCN(CC2CC2)CN1CC1CC1`, for which the result was inactive. As to `O=C(NC1(O)C(=O)c2ccccc2C1=O)c1c(Cl)cccc1Cl`, the result was inactive.
